{
  "source": "PubChem BioAssay (NCATS)",
  "note": "Records with an inconclusive call do not appear. Values without a mark were called inactive. Calls of active or inactive are those of the source. Calls come from the whole dose curve. Square brackets hold non-standard residues; d marks the D form. Peptide text beside a SMILES is read from it. ξ: configuration not given here. d(hArg(Et2)) = CCN=C(NCC)NCCCC[C@@H](N)C(=O)O; hArg(Et2) = CCN=C(NCC)NCCCC[C@H](N)C(=O)O; Phe(4-Cl) = N[C@@H](Cc1ccc(Cl)cc1)C(=O)O; ξ2Nal = NC(Cc1ccc2ccccc2c1)C(=O)O; 3Pal = N[C@@H](Cc1cccnc1)C(=O)O; ξP = O=C(O)C1CCCN1",
  "data": [
    {"test": "Primary qHTS for Huh7 cytotoxicity: counterscreen for inhibitors of MERS-S pseudotyped particle cell entry (AID 1479147); for activity change, negative = cytotoxicity: % is set by controls: 0 for no effect and ±100 for the full control effect", "conditions": "cell viability read-out; series mostly up to 57.1 µM; activity change, negative = cytotoxicity: at the top concentration", "values": [
      {"smiles": "CCOC(=O)COc1ccc2c(C)c(CCN(CC)CC)c(=O)oc2c1", "outcome": "inactive"},
      {"smiles": "O=[N+]([O-])c1ccc(/C=C/c2cccc(CO)n2)o1", "activity change, negative = cytotoxicity": "-5.91%"},
      {"smiles": "COCC(=O)Nc1cc(Sc2ccccc2)ccc1N=C(NC(=O)OC)NC(=O)OC", "activity change, negative = cytotoxicity": "-22.6%"},
      {"smiles": "CCC(C)C(NC(=O)C(Cc1ccc(O)cc1)NC(=O)C(NC(=O)C(CCCN=C(N)N)NC(=O)C(N)CC(=O)O)C(C)C)C(=O)NC(Cc1cnc[nH]1)C(=O)N1CCCC1C(=O)NC(Cc1ccccc1)C(=O)O", "note": "(stereo unspecified)", "activity change, negative = cytotoxicity": "-9.92%"},
      {"smiles": "OC[C@H]1O[C@@H](O)[C@H](O)[C@@H](O)[C@@H]1O", "outcome": "inactive"},
      {"smiles": "COCC1=C(C(=O)OC(C)OC(=O)OC(C)C)N2C(=O)[C@@H](NC(=O)/C(=N/OC)c3csc(N)n3)[C@H]2SC1", "note": "(stereo partly specified)", "outcome": "inactive"},
      {"smiles": "CC(Cc1ccc2c(c1)OCO2)NCC(O)c1ccc(O)c(O)c1", "note": "(stereo unspecified)", "outcome": "inactive"},
      {"smiles": "OC[C@H]1O[C@@H](OC[C@H]2O[C@@H](O[C@@H]3[C@@H](O)[C@H](O)O[C@H](CO)[C@H]3O)[C@H](O)[C@@H](O[C@@H]3O[C@H](CO)[C@@H](O)[C@H](O)[C@H]3O)[C@@H]2O)[C@H](O)[C@@H](O)[C@@H]1O", "activity change, negative = cytotoxicity": "0.629%"},
      {"smiles": "CC(C)(C)c1ccc(CN2CCN(C(c3ccccc3)c3ccc(Cl)cc3)CC2)cc1", "note": "(stereo unspecified)", "activity change, negative = cytotoxicity": "-11.8%"},
      {"smiles": "CC1=CC(O)CC(C)(C)C1/C=C/C(C)=C/C=C/C(C)=C/C=C/C=C(C)/C=C/C=C(C)/C=C/C1=C(C)CC(O)CC1(C)C", "note": "(stereo unspecified)", "outcome": "inactive"},
      {"smiles": "O=C(N[C@H]1CCS[C@H]2CCC[C@@H](C(=O)O)N2C1=O)[C@@H](S)Cc1ccccc1", "activity change, negative = cytotoxicity": "-1.51%"},
      {"smiles": "CC1(C)S[C@@H]2[C@H](NC(=O)C(C(=O)O)c3ccsc3)C(=O)N2[C@H]1C(=O)O", "note": "(stereo partly specified)", "activity change, negative = cytotoxicity": "1.75%"},
      {"smiles": "NCCNc1ccc(NCCN)c2c1C(=O)c1ccncc1C2=O", "activity change, negative = cytotoxicity": "-8.26%"},
      {"smiles": "CC1(C)S[C@@H]2[C@H](NC(=O)[C@H](N)c3ccccc3)C(=O)N2[C@H]1C(=O)OCOC(=O)[C@@H]1N2C(=O)C[C@H]2S(=O)(=O)C1(C)C", "activity change, negative = cytotoxicity": "3.45%"},
      {"smiles": "Cc1cc(Nc2ccccc2C(=O)O)ccc1Cl", "activity change, negative = cytotoxicity": "-11.9%"},
      {"smiles": "CO/N=C(\\C(=O)N[C@@H]1C(=O)N2C(C(=O)O)=C(CSc3nnnn3C)CS[C@H]12)c1csc(N)n1", "outcome": "inactive"},
      {"smiles": "ClCC1CO1", "note": "(stereo unspecified) (tested in a mixture with another compound)", "outcome": "inactive"},
      {"smiles": "CNC(C)[C@@H](O)c1ccc(O)cc1", "note": "(stereo partly specified)", "activity change, negative = cytotoxicity": "2.9%"},
      {"smiles": "CCCCCCCCCCCCCCCCCCCCCC(=O)Nc1ccn([C@@H]2O[C@H](CO)[C@@H](O)[C@@H]2O)c(=O)n1", "activity change, negative = cytotoxicity": "0.593% [at 26.4 µM]"},
      {"smiles": "CC(C)(C)c1ccc2c(S(=O)(=O)O)c(C(C)(C)C)ccc2c1", "outcome": "inactive"},
      {"smiles": "C[N+](C)(C)C1CCC(CC2CCC([N+](C)(C)C)CC2)CC1", "note": "(stereo unspecified)", "activity change, negative = cytotoxicity": "0.337%"},
      {"smiles": "CCOC(=O)C=C(C)C=CC[C@@H](C)CCCC(C)C", "outcome": "inactive"},
      {"smiles": "CCNC(=NCCCC[C@H](NC(=O)[C@H](CC(C)C)NC(=O)[C@@H](CCCCN=C(NCC)NCC)NC(=O)[C@@H](Cc1ccc(O)cc1)NC(=O)[C@@H](CO)NC(=O)[C@H](Cc1cccnc1)NC(=O)[C@H](Cc1ccc(Cl)cc1)NC(=O)C(Cc1ccc2ccccc2c1)NC(C)=O)C(=O)N1CCCC1C(=O)N[C@H](C)C(N)=O)NCC", "note": "(stereo partly specified) (Ac-[ξ2Nal][Phe(4-Cl)][3Pal][dS][dY][d(hArg(Et2))]L[hArg(Et2)][ξP][dA]-NH2)", "outcome": "inactive"},
      {"smiles": "C[C@@H]1CCC[C@H](C)N1NC(=O)c1ccc(Cl)c(S(N)(=O)=O)c1", "outcome": "inactive"},
      {"smiles": "CC1(C)[C@H](C=C(Cl)Cl)[C@@H]1C(=O)OCc1c(F)c(F)cc(F)c1F", "outcome": "inactive"},
      {"smiles": "O1[As]2O[As]1O2", "outcome": "inactive"},
      {"smiles": "CCCc1ccc(C(=O)O)cc1", "outcome": "inactive"},
      {"smiles": "C[C@]12C[C@@H]3S[C@H]3C[C@@H]1CC[C@H]1[C@H]3CC[C@@H](O)[C@@]3(C)CC[C@@H]12", "outcome": "inactive"},
      {"smiles": "CC(C)(C)NC(=O)[C@@H]1C[C@@H]2CCCC[C@H]2CN1C[C@@H](O)[C@H](Cc1ccccc1)NC(=O)[C@H](CC(N)=O)NC(=O)c1ccc2ccccc2n1", "activity change, negative = cytotoxicity": "-1.94%"},
      {"smiles": "CO[C@@H]1[C@H](C)OC(O[C@H]2CC(Oc3cc4cc5c(c(O)c4c(O)c3C)C(=O)[C@@H](OC3C[C@@H](OC4C[C@H](OC6C[C@](C)(O)[C@@H](OC(C)=O)[C@H](C)O6)[C@@H](O)[C@H](C)O4)[C@H](O)[C@@H](C)O3)[C@H]([C@@H](OC)C(=O)[C@@H](O)[C@H](C)O)C5)O[C@@H](C)[C@H]2OC(C)=O)C[C@@H]1O", "note": "(stereo partly specified)", "activity change, negative = cytotoxicity": "-36.3%"},
      {"smiles": "CC[C@H]1OC(=O)C[C@@H](O)[C@H](C)[C@@H](OC2OC(C)C(O)C(N(C)C)C2O)[C@@H](CCN2CCCCC2)C[C@@H](C)C(=O)/C=C/C(C)=C/[C@@H]1CN1CCCCC1", "note": "(stereo partly specified)", "outcome": "inactive"}
    ]}
  ]
}
